Calls of active or inactive are those of the source.
Experiments:
[1] = system: Plasmodium falciparum Sir2 (PF13_0152, Sir2A); assay: Plasmodium falciparum Sir2A binding compounds – biochemical, small-molecule microarray, 635 nm fluorescence, primary screen (AID 1098); conditions: fluorescence 635 nm, higher = more signal;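 note: score merges spot fluorescence intensity with its signal-to-noise ratio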
[2] = probe aDKK1 binding to arrayed compounds – biochemical, biotinylated probe, 635/667 nm fluorescence, primary screen (AID 1099); conditions: small-molecule microarray, higher = more signal;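 note: score merges 667nm spot fluorescence with signal to noise across triplicate slides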
[3] = probe aCHRDL2 binding to arrayed compounds – biochemical, biotinylated probe, 635/667 nm fluorescence, primary screen (AID 1100); conditions: small-molecule microarray, higher = more signal
[4] = change in splice reporter luminescence, either direction, cell-based, HEK293, spliceosome inhibition project, primary screen (AID 1101); conditions: HEK293 splicing luciferase reporter, 24 h, higher = more signal, called active from +8 up or from −8 down;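 note: HEK293 cells carrying a splicing-competent luciferase reporter gene; test concentration not given here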
[5] = molecular target: Fibroblast growth factor 10 (Homo sapiens) (UniProt O15520); assay: compounds binding fibroblast growth factor 10 – biochemical, small-molecule microarray, 635 nm fluorescence, primary screen (AID 1102); conditions: FGF10 binding, fluorescence 635 nm, higher = more signal
Chain of Fibroblast growth factor 10 (Homo sapiens) (O15520 whole entry, looked up): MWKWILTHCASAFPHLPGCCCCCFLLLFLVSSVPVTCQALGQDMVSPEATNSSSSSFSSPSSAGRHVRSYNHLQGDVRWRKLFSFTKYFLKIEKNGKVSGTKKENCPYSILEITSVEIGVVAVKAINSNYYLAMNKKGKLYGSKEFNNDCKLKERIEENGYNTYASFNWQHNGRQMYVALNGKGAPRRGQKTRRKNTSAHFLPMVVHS

[6] = system: glycogen synthase kinase-3 (GSK3A per assay name; protocol says GSK3B); assay: compounds binding glycogen synthase kinase-3 – biochemical, small-molecule microarray, 635 nm fluorescence, GSK3A, primary screen (AID 1103); conditions: fluorescence 635 nm, higher = more signal; note: the record names both GSK3A and GSK3B
[7] = molecular target: Epidermal growth factor receptor (Homo sapiens) (UniProt P00533); assay: compounds binding epidermal growth factor receptor – biochemical, small-molecule microarray, 635 nm fluorescence, primary screen (AID 1104); conditions: EGFR binding, higher = more signal;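 note: score merges 667 nm emission intensity with spot signal to noise over triplicate slides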
Chain of Epidermal growth factor receptor (Homo sapiens) (P00533 whole entry, looked up): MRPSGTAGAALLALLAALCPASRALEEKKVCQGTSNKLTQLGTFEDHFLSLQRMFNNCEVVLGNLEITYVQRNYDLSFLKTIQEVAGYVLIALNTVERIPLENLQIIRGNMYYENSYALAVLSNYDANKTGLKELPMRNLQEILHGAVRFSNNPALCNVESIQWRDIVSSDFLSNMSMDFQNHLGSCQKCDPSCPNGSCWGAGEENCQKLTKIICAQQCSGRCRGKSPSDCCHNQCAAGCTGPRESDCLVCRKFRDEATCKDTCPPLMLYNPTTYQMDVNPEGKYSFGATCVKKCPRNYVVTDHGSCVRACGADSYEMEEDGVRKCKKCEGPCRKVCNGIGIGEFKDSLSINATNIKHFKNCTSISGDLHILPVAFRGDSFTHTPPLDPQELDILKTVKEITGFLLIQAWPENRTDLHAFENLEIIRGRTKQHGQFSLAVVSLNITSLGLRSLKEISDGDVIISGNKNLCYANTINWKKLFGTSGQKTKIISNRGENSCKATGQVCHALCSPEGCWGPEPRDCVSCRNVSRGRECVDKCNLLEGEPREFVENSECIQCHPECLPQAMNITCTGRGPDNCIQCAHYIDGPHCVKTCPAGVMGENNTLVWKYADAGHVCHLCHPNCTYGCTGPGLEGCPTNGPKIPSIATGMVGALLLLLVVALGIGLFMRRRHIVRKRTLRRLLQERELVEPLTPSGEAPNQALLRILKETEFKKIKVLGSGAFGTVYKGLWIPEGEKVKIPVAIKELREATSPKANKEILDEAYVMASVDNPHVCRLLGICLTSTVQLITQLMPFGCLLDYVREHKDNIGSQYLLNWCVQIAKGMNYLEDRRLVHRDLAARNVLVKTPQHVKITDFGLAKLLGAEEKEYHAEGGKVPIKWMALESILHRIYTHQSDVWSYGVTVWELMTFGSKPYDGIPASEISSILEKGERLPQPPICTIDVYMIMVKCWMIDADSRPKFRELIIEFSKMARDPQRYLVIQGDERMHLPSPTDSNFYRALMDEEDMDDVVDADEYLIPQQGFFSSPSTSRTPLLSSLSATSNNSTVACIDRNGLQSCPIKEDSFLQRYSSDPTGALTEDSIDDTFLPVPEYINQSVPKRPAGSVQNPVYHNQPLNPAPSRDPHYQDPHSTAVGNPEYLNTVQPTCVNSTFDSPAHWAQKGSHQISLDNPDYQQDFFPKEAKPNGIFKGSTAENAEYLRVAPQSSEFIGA

[8] = molecular target: Follistatin-related protein 3 (Homo sapiens) (UniProt O95633); assay: compounds binding follistatin-related protein 3 – biochemical, small-molecule microarray, 635 nm fluorescence, primary screen (AID 1105); conditions: FSTL3 binding, higher = more signal;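 note: score merges emission near 667 nm and signal to noise per printed spot across three slides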
Chain of Follistatin-related protein 3 (Homo sapiens) (O95633 whole entry, looked up): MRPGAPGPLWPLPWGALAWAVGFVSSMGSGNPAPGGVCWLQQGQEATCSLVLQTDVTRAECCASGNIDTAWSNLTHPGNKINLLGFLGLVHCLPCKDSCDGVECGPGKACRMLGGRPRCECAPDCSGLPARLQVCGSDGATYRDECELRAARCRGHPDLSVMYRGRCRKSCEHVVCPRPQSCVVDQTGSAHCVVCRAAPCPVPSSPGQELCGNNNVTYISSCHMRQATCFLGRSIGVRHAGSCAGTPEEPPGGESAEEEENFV

[9] = molecular target: Dickkopf-related protein 1 (Homo sapiens) (UniProt O94907); assay: small molecules binding DKK1 protein – biochemical, small-molecule microarray, 635 nm fluorescence scan, primary screen (AID 1106); conditions: higher = more signal;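 note: score merges emission near 667 nm with signal to noise over three replicate slides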
Chain of Dickkopf-related protein 1 (Homo sapiens) (O94907 whole entry, looked up): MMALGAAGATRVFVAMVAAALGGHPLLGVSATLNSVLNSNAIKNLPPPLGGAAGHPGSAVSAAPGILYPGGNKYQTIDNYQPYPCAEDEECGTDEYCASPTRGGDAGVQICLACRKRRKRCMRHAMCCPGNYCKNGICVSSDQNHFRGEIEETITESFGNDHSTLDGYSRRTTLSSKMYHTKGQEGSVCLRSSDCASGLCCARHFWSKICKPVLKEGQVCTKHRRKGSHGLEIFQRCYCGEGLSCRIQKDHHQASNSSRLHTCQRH

[10] = system: Inhibin beta A chain (activin A); assay: small molecules binding activin A – biochemical, small-molecule microarray, 635 nm fluorescence scan, primary screen (AID 1107); conditions: INHBA, higher = more signal;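 note: mouse activin A protein probed at 4.33 µg/mL on printed slides; score merges bound-protein fluorescence near 667 nm with spot signal-to-noise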
[11] = system: Human papillomavirus type 1a protein E7 (residues 44-93); assay: small molecules binding HPV E7 44-93 – biochemical, small-molecule microarray, residues 44-93, 635 nm fluorescence, primary screen (AID 1108); conditions: fluorescence 635 nm, higher = more signal;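 note: E7 fragment applied at 1 µg/mL in TBST for 1 h at 4 C; score combines spot fluorescence with its signal to noise ratio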
[12] = hepatitis C replication reporter changes, two-sided – Huh7 cells, luciferase reporter, HCV replication inhibitor project, primary screen (AID 1109); conditions: Huh7 HCV replicon luciferase reporter, 48 h; higher = more signal;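 note: huh7 hepatoma cells harbouring a luciferase neomycin HCV replicon reporter; luciferase luminescence as measure of HCV replicon replication; test concentration not given here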
[13] = molecular target: Left-right determination factor 2 (Homo sapiens) (UniProt O00292); assay: small molecules binding LEFTY2 protein – biochemical, small-molecule microarray, 635 nm fluorescence scan, primary screen (AID 1110); conditions: higher = more signal
Chain of Left-right determination factor 2 (Homo sapiens) (O00292 whole entry, looked up): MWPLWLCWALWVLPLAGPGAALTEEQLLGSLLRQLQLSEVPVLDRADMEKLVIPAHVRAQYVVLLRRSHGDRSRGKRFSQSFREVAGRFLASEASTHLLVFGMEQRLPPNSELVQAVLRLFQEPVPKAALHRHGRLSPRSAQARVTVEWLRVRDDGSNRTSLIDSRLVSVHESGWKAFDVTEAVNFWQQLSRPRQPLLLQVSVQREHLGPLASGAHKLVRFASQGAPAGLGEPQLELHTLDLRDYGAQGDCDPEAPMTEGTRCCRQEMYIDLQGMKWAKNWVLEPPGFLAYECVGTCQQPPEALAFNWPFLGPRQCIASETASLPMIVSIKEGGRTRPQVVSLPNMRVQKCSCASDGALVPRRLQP

[14] = molecular target: Calmodulin-1 (Homo sapiens) (UniProt P0DP23); assay: small molecules binding calmodulin-1 with EGTA – biochemical, small-molecule microarray, Cy5-labelled CALM1, profiling panel (AID 1111); conditions: Cy5-CALM1 binding fluorescence, higher = more signal;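 note: labelled calmodulin applied in Tris saline Tween buffer holding calcium plus EGTA and DTT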
[15] = molecular target: Calmodulin-1 (Homo sapiens) (UniProt P0DP23); assay: small molecules binding Ca-loaded calmodulin-1 – biochemical, small-molecule microarray, Cy5-labelled CALM1, plus calcium, artefact control for SMM control-protein annotation, profiling panel (AID 1112); conditions: Cy5-CALM1 binding fluorescence, higher = more signal;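 note: score merges spot fluorescence with signal to noise from triplicate slides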
[16] = probe aWnt5a binding to arrayed compounds – biochemical, biotinylated probe, 635/667 nm fluorescence, primary screen (AID 1113); conditions: small-molecule microarray, higher = more signal;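 note: score merges 667 nm fluorescence intensity with signal-to-noise per printed feature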
[17] = probe aShh binding to arrayed compounds – biochemical, biotinylated probe, 635/667 nm fluorescence, primary screen (AID 1114); conditions: small-molecule microarray, higher = more signal;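 note: probe is biotin-labelled aShh protein from a stem cell growth factor screen; measures binding of labelled protein to compounds printed on the slide; score merges feature fluorescence at 667 nm with signal-to-noise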
[18] = probe aNog binding to arrayed compounds – biochemical, biotinylated probe, 635/667 nm fluorescence, primary screen (AID 1115); conditions: small-molecule microarray, higher = more signal;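 note: probe is biotinylated aNog protein used at 0.15 µg/mL for 1 h at 4 C; z-score combines 667 nm fluorescence of each spot with its signal to noise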
[19] = molecular target: Torsin-1A-interacting protein 1 (Homo sapiens) (UniProt Q5JTV8); assay: compound microarray binding of lysate hLAP1 – cell lysate, small-molecule microarray, COS7 lysate, 635/667 nm fluorescence, primary screen (AID 1116); conditions: 635 nm fluorescence, higher = more signal
Chain of Torsin-1A-interacting protein 1 (Homo sapiens) (Q5JTV8 whole entry, looked up): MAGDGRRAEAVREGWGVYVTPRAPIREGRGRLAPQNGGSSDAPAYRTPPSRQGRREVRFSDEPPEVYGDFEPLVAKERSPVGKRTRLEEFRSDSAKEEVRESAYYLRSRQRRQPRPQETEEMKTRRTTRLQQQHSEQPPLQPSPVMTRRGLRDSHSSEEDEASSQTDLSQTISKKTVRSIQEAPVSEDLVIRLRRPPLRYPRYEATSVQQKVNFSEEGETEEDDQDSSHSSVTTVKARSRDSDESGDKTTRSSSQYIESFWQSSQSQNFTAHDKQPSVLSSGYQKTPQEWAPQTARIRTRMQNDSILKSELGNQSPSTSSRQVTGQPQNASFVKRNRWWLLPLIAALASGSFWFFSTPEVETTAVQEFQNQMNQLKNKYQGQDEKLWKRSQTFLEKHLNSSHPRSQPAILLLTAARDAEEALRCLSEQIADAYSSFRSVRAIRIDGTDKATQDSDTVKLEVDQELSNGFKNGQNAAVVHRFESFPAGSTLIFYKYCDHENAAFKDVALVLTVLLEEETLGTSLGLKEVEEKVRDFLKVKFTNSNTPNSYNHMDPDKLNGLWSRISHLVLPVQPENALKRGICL

[20] = molecular target: Alpha-bungarotoxin (Bungarus multicinctus) (UniProt P60615); assay: compounds binding labelled alpha-BTX control protein – biochemical, small-molecule microarray, Alexa647 label, 635/667 nm fluorescence, artefact control for SMM control protein annotation, profiling panel (AID 1117); conditions: alpha-BTX-A647 binding fluorescence, higher = more signal
Chain of Alpha-bungarotoxin (Bungarus multicinctus) (P60615 whole entry, looked up): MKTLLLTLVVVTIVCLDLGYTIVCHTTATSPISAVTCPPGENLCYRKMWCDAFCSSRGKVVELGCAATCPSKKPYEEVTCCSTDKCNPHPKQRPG

| Compound | composite z-score [1] | composite z-score [2] | composite z-score [3] | z-score [4] | composite z-score [5] | composite z-score [6] | composite z-score [7] | composite z-score [8] | composite z-score [9] | composite z-score [10] | composite z-score [11] | z-score [12] | composite z-score [13] | composite z-score [14] | composite z-score [15] | composite z-score [16] | composite z-score [17] | composite z-score [18] | composite z-score [19] | composite z-score [20] |
| --- | --- | --- | --- | --- | --- | --- | --- | --- | --- | --- | --- | --- | --- | --- | --- | --- | --- | --- | --- | --- |
| CCCNC(=O)OC[C@H]1O[C@H](c2ccccc2)C=C[C@@H]1Oc1ccc(OC)cc1 | -0.361 | -0.377 | -0.396 | -0.0906 (inactive) | 0.0708 | -0.0811 | 0.424 | 0.108 | -0.0332 | -0.339 | -0.823 | -0.974 | 0.424 | -0.598 | -0.202 | -0.132 | -0.153 | -0.343 | 0.124 | -0.0001 |
| O=C(NN=C1C[C@@H](O)[C@@H](O)[C@@H]2[C@@H]3C(=O)N(C[C@@H]4CCCO4)C(=O)[C@@H]3CC[C@H]12)OCc1ccccc1 | 0.278 | 0.545 | 0.768 | 0.0311 (inactive) | -0.132 | -0.658 | -0.0485 | -0.281 | -0.575 | 0.902 | -0.453 | 1.16 | -0.156 | 0.0715 | 0.226 | 0.0377 | -0.0146 | 0.154 | 0.349 | 0.275 |
| COCOc1ccc(Br)cc1C(=O)[C@@H]1O[C@H]1c1cccc(OC)c1 | 0.82 | -0.0616 | -0.0631 | -0.455 (inactive) | 0.152 | 0.117 | 0.284 | 0.16 | 0.219 | 0.849 | -0.392 | -3.74 | 0.377 | -0.213 | -0.187 | -0.148 | -0.136 | -0.0428 | 0.616 | 0.187 |
| C#CCCCON=C1C[C@@H](O)[C@@H](O)[C@@H]2[C@@H]3C(=O)N(Cc4ccccc4)C(=O)[C@@H]3CC[C@@H]12 | -0.596 | -0.0538 | 0.0175 | 0.351 (inactive) | -0.158 | -0.287 | 0.193 | -0.016 | -0.211 | 0.359 | 0.0417 | 0.858 | 0.26 | -0.274 | -0.0051 | -0.0236 | -0.253 | -0.133 | -0.194 | -0.221 |
| O=C1CCCC=C1C(O)CCOC(c1ccccc1)(c1ccccc1)c1ccccc1 (stereo not given) | -0.0236 | -0.231 | -0.15 | -0.0834 (inactive) | 0.0203 | -0.388 | -0.0225 | -0.108 | 0.335 | 0.874 | -1 | -3.22 | 0.13 | -0.428 | -0.131 | -0.0161 | -0.366 | 0.0195 | -0.462 | -0.28 |

Reference: PubChem BioAssay
